PubChem BioAssay (NCATS)
Unmarked numbers belong to inactive results. Records with an inconclusive call do not appear. The source made the active and inactive calls. Calls come from the whole dose curve; as a rule, active = well fitted curve in the direction sought with a large enough effect; inconclusive = small, poorly fitted or top-dose-only effect, or another doubt; inactive = no such curve, though single readings can be large; an effect the other way counts as inactive or inconclusive.

biological target: Cytochrome P450 3A4 (Homo sapiens) (UniProt P08684); experiment: qHTS Assay for Inhibitors and Substrates of Cytochrome P450 3A4 (AID 884); conditions: recombinant CYP3A4, Luciferin-PPXE luminescence; series mostly up to 57.1 µM; activity change, negative = inhibition: at the top concentration; note: nearly all actives have a fitted effect of over 50% in size; note: potency is the fitted concentration of half-maximal effect; for activity change, negative = inhibition: % is set by controls: 0 for no effect and ±100 for the full control effect
Sequence (P08684 whole entry, looked up): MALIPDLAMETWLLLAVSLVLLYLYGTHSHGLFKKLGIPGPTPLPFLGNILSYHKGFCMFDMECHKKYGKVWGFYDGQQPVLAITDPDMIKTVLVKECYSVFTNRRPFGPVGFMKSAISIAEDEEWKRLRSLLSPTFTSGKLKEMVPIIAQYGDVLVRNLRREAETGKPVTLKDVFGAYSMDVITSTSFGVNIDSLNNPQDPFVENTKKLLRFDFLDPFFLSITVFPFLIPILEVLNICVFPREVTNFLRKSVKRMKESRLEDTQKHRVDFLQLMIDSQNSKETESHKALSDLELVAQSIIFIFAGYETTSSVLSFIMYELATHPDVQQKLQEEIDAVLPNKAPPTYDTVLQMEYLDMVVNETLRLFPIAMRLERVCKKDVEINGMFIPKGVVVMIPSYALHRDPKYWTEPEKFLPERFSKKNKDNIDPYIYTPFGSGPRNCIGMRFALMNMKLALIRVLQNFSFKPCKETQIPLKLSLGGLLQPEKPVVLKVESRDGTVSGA
In short: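 Luminescent readout of luciferin produced by CYP3A4 (20 nM) dealkylation of Luciferin-PPXE, 25 uM (its KM). NADPH-driven reaction ran 60 min at RT after 10 min compound preincubation; data scaled to 57 uM ketoconazole as 100% inhibition.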

SMILES	Potency	activity change, negative = inhibition
CC(Cc1ccc(O)c(O)c1)C(C)Cc1ccc(O)c(O)c1 (stereo not drawn)	12.6 µM (active)	
OCc1ccccc1O[C@@H]1O[C@H](CO)[C@@H](O)[C@H](O)[C@H]1O		-7.83%
Cc1c(C)c2c(c(C)c1O)CC[C@@](C)(CCC[C@H](C)CCC[C@H](C)CCCC(C)C)O2		9.98%
Cc1cn([C@H]2C[C@H](O)[C@@H](CO)O2)c(=O)[nH]c1=O		-14.6%
O=c1ccn([C@@H]2O[C@H](CO)[C@@H](O)[C@H]2O)c(=O)[nH]1		-11.8%
CC1=C(/C=C/C(C)=C/C=C/C(C)=C/C=C/C=C(C)/C=C/C=C(C)/C=C/C2=C(C)CCCC2(C)C)C(C)(C)CCC1		-42%
Oc1cc(O)c2c(c1)OC(c1ccc(O)c(O)c1)C(O)C2 (stereo not drawn)		-42.2%
O=C(O)CN(CCN(CC(=O)O)CC(=O)O)CC(=O)O		-8.32%
CC1=C(/C=C/C(C)=C/C=C/C(C)=C/C=C/C=C(C)/C=C/C=C(C)/C=C/C2=C(C)C(=O)CCC2(C)C)C(C)(C)CCC1=O		4.96%

biological target: Cytochrome P450 3A4 (Homo sapiens) (UniProt P08684); experiment: qHTS Assay for Activators of Cytochrome P450 3A4 (AID 885); conditions: recombinant CYP3A4, Luciferin-PPXE luminescence, 60 min; series mostly up to 57.1 µM; activity change, positive = activation: at the top concentration; note: nearly all actives have a fitted effect of over 65% in size
Protocol: NIH Molecular Libraries Screening Centers Network [MLSCN]
NIH Chemical Genomics Center [NCGC]
The P450 gene superfamily is involved in the metabolism and clearance of xenobiotics. This assay used human CYP3A4 to measure the dealkylation of luciferin-6' phenylpiperazinylyl (Luciferin-PPXE; […]) to luciferin. The luciferin is then measured by luminescence after the addition of a luciferase detection reagent. Luciferin-PPXE concentration in the assay was equal to its KM for CYP3A4. Inhibitors and some substrates limit the production of luciferin, and decrease measured luminescence; activators increase the production of luciferin and luminescence.
NCGC Assay Protocol Summary:
Two uL of enzyme and substrate mix (final concentrations: 20nM CYP3A4, 25uM Luciferin-PPXE, 200mM KPO4) were dispensed into a white, solid bottom 1536-well microtiter plate. 23nL of compound was transferred by a pin tool. The plate was incubated at RT for 10 min. Two uL of an NADPH regeneration solution (Promega supplied reagent) was dispensed and the reaction was allowed to continue for 60 min at RT. Then the reaction was stopped by reconstituted luciferin detection buffer. After another 20 min of incubation the plate was read on the ViewLux (Perkin Elmer) at 60 sec exposure and 2x2 binning. This protocol was carried out with Promega-Glo reagents and further information can be found at http://www.promega.com/tbs/tb325/tb325.pdf. Data were normalized to the to AC100 inhibition (57 uM ketoconazole).
Keywords: P450, CYP2D6, Luciferase, MLSMR, MLSCN, NIH Roadmap, qHTS, NCGC

SMILES	activity change, positive = activation
CC(Cc1ccc(O)c(O)c1)C(C)Cc1ccc(O)c(O)c1 (stereo not drawn)	-70.9%
CC(C(=O)O)c1ccc(N2Cc3ccccc3C2=O)cc1 (stereo not drawn)	-33.9%
C=CCSSSCC=C	-37.6%
C[C@@H]1CCC2[C@@H](C)[C@@H](O)O[C@@H]3O[C@@]4(C)CC[C@@H]1[C@@]23OO4 (stereo partly drawn)	-34.7%

biological target: Cytochrome P450 2D6 (Homo sapiens) (UniProt P10635); experiment: qHTS Assay for Inhibitors and Substrates of Cytochrome P450 2D6 (AID 891); conditions: recombinant CYP2D6, luciferin-ME EGE luminescence; series mostly up to 57.1 µM; activity change, negative = inhibition: at the top concentration; note: potency is the fitted concentration of half-maximal effect; nearly all actives have a fitted effect of over 60% in size
Sequence (P10635 whole entry, looked up): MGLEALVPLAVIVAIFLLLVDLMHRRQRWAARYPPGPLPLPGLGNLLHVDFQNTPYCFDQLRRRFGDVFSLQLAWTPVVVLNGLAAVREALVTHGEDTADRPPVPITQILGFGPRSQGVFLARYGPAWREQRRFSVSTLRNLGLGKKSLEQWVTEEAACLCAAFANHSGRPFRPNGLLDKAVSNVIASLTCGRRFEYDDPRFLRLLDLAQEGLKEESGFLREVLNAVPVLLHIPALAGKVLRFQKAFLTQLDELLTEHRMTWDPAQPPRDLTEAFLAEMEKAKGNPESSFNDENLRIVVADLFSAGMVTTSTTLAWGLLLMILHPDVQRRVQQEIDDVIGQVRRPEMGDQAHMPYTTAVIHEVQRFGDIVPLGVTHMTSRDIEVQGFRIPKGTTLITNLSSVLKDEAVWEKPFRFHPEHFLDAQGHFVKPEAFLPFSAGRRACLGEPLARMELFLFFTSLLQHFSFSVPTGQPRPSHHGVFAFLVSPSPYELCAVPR
In short: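 Luminescent read-out of luciferin formed by 5 nM human CYP2D6 demethylating 30 uM Luciferin-ME EGE (Km level) over 60 min at room temperature after NADPH regeneration addition. Data normalized to full inhibition by 1.43 uM quinidine.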

SMILES	Potency
CN(C)CCCN1c2ccccc2C(C)(C)c2ccccc21	3.98 µM (active)
CC(C)N=c1cc2n(-c3ccc(Cl)cc3)c3ccccc3nc-2cc1Nc1ccc(Cl)cc1	2.51 µM (active)
O=C1CSC2(CCN(CCCN3c4ccccc4Sc4ccc(Cl)cc43)CC2)N1	0.631 µM (active)

test system: not listed separately; experiment: Confirmation and Secondary Assay for Modulators of Hemoglobin Beta Chain Splicing at IVS2 654 locus (AID 910); conditions: HeLa EGFP-654 splicing reporter, GFP fluorescence, 48 h; series mostly up to 46.1 µM; activation (splicing correction): at the top concentration;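 note: HeLa cells stably carrying EGFP split by mutant beta-globin IVS2-654 intron; per-well total GFP intensity by laser scanning cytometry after 2-day treatment; % of control where 0% means no effect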
In short: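 Readout: per-well total peak green fluorescence (488 nm ex, 500–520 nm em) from objects 5–250 µm, reflecting correct splicing of an EGFP-654 reporter. Compounds were applied for 2 days at 37 °C to overnight-plated HeLa EGFP-654 cells; controls were DMSO and 500 nM IVS2-654 PNA.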

SMILES	activation (splicing correction)
CCC(=O)NCCC1CCc2ccc3c(c21)CCO3 (stereo not drawn)	0.224%
CCCC(=O)Nc1ncnc2c1ncn2C1OC2COP(=O)(O)OC2C1OC(=O)CCC (stereo not drawn)	10.1%
CC(C(=O)O)c1ccc(N2Cc3ccccc3C2=O)cc1 (stereo not drawn)	3.16%
C=CCSSSCC=C	1.91%
Nc1c(Br)cc(Br)cc1CNC1CCC(O)CC1 (stereo not drawn)	-3.83%
CC1=C(/C=C/C(C)=C/C=C/C(C)=C/C=C/C=C(C)/C=C/C=C(C)/C=C/C2=C(C)CCCC2(C)C)C(C)(C)CCC1	0.333% [at 38.3 µM]
NC(=O)c1ncn(C2OC(CO)C(O)C2O)n1 (stereo not drawn)	-0.861% [at 38.3 µM]
CN1Cc2c(N)cccc2C(c2ccccc2)C1 (stereo not drawn)	-1.36%
Oc1cc(O)c2c(c1)OC(c1ccc(O)c(O)c1)C(O)C2 (stereo not drawn)	4.64%
O=C(O)CN(CCN(CC(=O)O)CC(=O)O)CC(=O)O	-0.499%
CC1=C(/C=C/C(C)=C/C=C/C(C)=C/C=C/C=C(C)/C=C/C=C(C)/C=C/C2=C(C)C(=O)CCC2(C)C)C(C)(C)CCC1=O	1.42% [at 38.3 µM]
C[C@@H]1CCC2[C@@H](C)[C@@H](O)O[C@@H]3O[C@@]4(C)CC[C@@H]1[C@@]23OO4 (stereo partly drawn)	-2.62% [at 38.3 µM]
